Data from PubChem BioAssay (NCI).
About 79,000 compounds went through this panel and 15% of them were active in at least one assay; those are over-represented in the sample as a whole. Values without a mark were called inactive. Calls of active or inactive are those of the source. Cut-off read from the data, not from the text of the source: active = growth inhibition above about 70%; inactive = the rest.

Assay: NCI Yeast Anticancer Drug Screen. Data for the CLN2oe strain (AID 163);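 note: 0% = growth of vehicle-only control cultures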
Conditions: S. cerevisiae CLN2oe strain, hits give high values
Experimental: Growth inhibition of yeast strains with defined genetic alterations is measured as a screen for potential anti-cancer activity. Selected strains with alterations in DNA damage repair or cell cycle control were exposed to compounds and growth inhibition was measured relative to vehicle treated controls. The strain used in this assay is CLN2oe

Row | SMILES | growth inhibition (at 1.2 µM) | growth inhibition (at 3.7 µM) | growth inhibition (at 11.0 µM) | growth inhibition (at 33.0 µM) | growth inhibition (at 100.0 µM)
1 | CC1=CC(=C(c2ccc(N)cc2)c2ccc(N)cc2)C=CC1=N | 22% | 43% | 39% | 23% | 78% (active)
2 | CC(C)(C)CC(C)(C)c1cc(O)c(O)c(CN2CCCCC2)c1 | -3% | 1% | 0% | 9% | 49%
3 | CC(C)OC(=O)c1ccc(CCc2cc(O)c(Br)cc2O)cc1 | -5% | 19% | 53% | 92% (active) | 95% (active)
4 | CN(C)N=Nc1ccccc1C(=O)NC#N | 23% | 22% | 98% (active) | 99% (active) | 99% (active)
5 | Cc1cc(C(C)(C)CC(C)(C)C)ccc1O | -31% | -28% | -17% | 98% (active) | 99% (active)
6 | NC1=NNC2(C(N)=N1)c1ccccc1-c1ccccc12 | 9% | 15% | 21% | 39% | 97% (active)
7 | CC1=C(C(=O)NCc2ccccc2)C(c2ccccc2)C(C(=O)NCc2ccccc2)=C(C)N1 | -5% | 1% | -2% | 4% | 63%
8 | CCCCCCN(CCCCCC)CC(O)c1ccnc2ccc(OC)cc12 (stereo not given) | 6% | 1% | -1% | 1% | 36%
